Assay outcomes deposited in PubChem BioAssay by National Center for Advancing Translational Sciences (NCATS).
A selection: hits, their analogues and other compounds. The true share with any hit is near 3.2%.
MARV entry inh = Marburg virus entry inhibition. 1.8% of 300,000 active. Marburg virus pseudotyped entry inhibition, cell reporter. Potency, µM (top dose mostly 37.8 µM), most hits filed as inhibitors; calls by dose curve; tested in HEK293 cells
Lassa entry inh = inhibitors of Lassa virus binding or cell entry; 1.2% of 300,000 active; AID 540256; Lassa virus pseudotype entry inhibition, cell reporter; Potency, µM (series often up to 37.9 µM), hits mostly inhibitors; calls by dose curve; tested in HEK293 cells; also: nearly all actives have a fitted effect of over 50% in size
FMDV antiviral = antivirals against foot and mouth disease virus. FMDV antiviral cell-based qHTS. Potency, µM (highest dose often 57.9 µM), usual class: inhibitors. 1.2% of 410,000 active; calls by dose curve; tested in HEK293T cells; also: read-out not given here; nearly all actives have a fitted effect of over 45% in size
Vaccinia Venus = inhibitors of vaccinia virus (Venus reporter); 0.46% of 330,000 active; Potency, µM (highest dose often 36.5 µM), most hits filed as inhibitors; Vaccinia virus Venus reporter expression, fluorescence; calls by dose curve; tested in A549 cells; also: nearly all actives have a fitted effect of over 30% in size
Vaccinia mCherry = inhibitors of vaccinia virus infection (mCherry reporter signal) | 0.63% of 310,000 active | Potency, µM (titrated, usually from 36.5 µM), usual class: inhibitors | Vaccinia virus mCherry reporter infection, fluorescence; calls by dose curve; tested in A549 cells; also: nearly all actives have a fitted effect of over 35% in size
Large screens that a line does not name were inactive.

COc1ccc(-c2ccc3c(N)c(C(=O)NCc4ccc(C)cc4)sc3n2)cc1	Lassa entry inh inconclusive, Vaccinia mCherry inconclusive
On1onc2c3cc(-c4ccccc4)nc3ccc21	MARV entry inh inconclusive, Lassa entry inh inconclusive, Vaccinia Venus inconclusive, Vaccinia mCherry 3.2µM
C(=Nc1ccc2ccccc2n1)c1cccnc1	none (no result: MARV entry inh, Lassa entry inh, FMDV antiviral)
Cc1ccc(C(=O)NS(=O)(=O)c2ccc(C)cc2)cc1	none (no result: Lassa entry inh, Vaccinia Venus, Vaccinia mCherry)
Cc1ccc(-c2cc3nc(-c4ccccc4)cc(N)n3n2)cc1	none
COc1ccc(CCn2c(C)cc(C(=O)CSc3nc(N)cc(=O)[nH]3)c2C)cc1	MARV entry inh inconclusive, Lassa entry inh inconclusive, FMDV antiviral 18µM, Vaccinia Venus inconclusive
Cc1cc(C(=O)Cn2ncc(Cl)c(Cl)c2=O)c(C)n1CC(F)(F)F	MARV entry inh inconclusive, Lassa entry inh inconclusive, FMDV antiviral inconclusive, Vaccinia Venus 14.1µM, Vaccinia mCherry inconclusive
CCc1cc(/C=C/c2ccnc3ccccc23)ccc1N(C)C	Vaccinia mCherry inconclusive (no result: MARV entry inh, Lassa entry inh, FMDV antiviral)
Cn1nc(-c2ccc(OCC(=O)Nc3cccnc3)cc2)c2ccccc2c1=O	FMDV antiviral 35.5µM (no result: Vaccinia Venus, Vaccinia mCherry)
CC(=O)O[C@@H]1[C@H]2[C@@H](C[C@@H](C)[C@@H]3C=CC(=O)[C@@]13C)OC(=O)[C@@H]2C	Vaccinia Venus inconclusive (no result: MARV entry inh, Lassa entry inh)
CCc1ccccc1NC(=O)c1ccc2c(c1)CCCN2S(C)(=O)=O	none
CC1=NC(=O)C(C#N)C=C1c1ccncc1 (stereo not given)	none (no result: Lassa entry inh, FMDV antiviral, Vaccinia Venus, Vaccinia mCherry)
Cc1ccc2nc3sc(C(=O)N4CCOCC4)c(N)c3cc2c1	MARV entry inh 0.411µM, Lassa entry inh inconclusive, FMDV antiviral 10µM, Vaccinia mCherry inconclusive
O=C(COc1ccc2c3c(c(=O)oc2c1)CCCC3)N1CCN(c2ccccc2)CC1	none (no result: MARV entry inh, Lassa entry inh, Vaccinia Venus, Vaccinia mCherry)
COc1ccccc1-c1nnc(Sc2nc([N+](=O)[O-])nn2C)o1	MARV entry inh inconclusive, FMDV antiviral 28µM (no result: Vaccinia Venus, Vaccinia mCherry)
CC(C)(C)c1ccc(NC(=O)COc2ccc(-n3ccnc3)cc2)cc1	MARV entry inh inconclusive, Lassa entry inh inconclusive, FMDV antiviral 11µM, Vaccinia Venus inconclusive (no result: Vaccinia mCherry)
Cc1nn(-c2ccc(F)cc2)c(-n2cccc2)c1C(=O)NCCCN1CCN(c2cccc(Cl)c2)CC1	FMDV antiviral inconclusive, Vaccinia Venus inconclusive, Vaccinia mCherry inconclusive (no result: MARV entry inh)
CCC(=O)Nc1ccc(C(=O)Cn2ncc(Cl)c(Cl)c2=O)cc1	none (no result: MARV entry inh, Lassa entry inh, Vaccinia Venus, Vaccinia mCherry)
NC(=S)N/N=C/c1ccc(C(F)(F)F)cc1	Lassa entry inh inconclusive, Vaccinia Venus inconclusive, Vaccinia mCherry 1.8µM
CC(=O)c1ccc(F)c(-c2cc(C)cc3c2OC(CNC(=O)c2csc(C)n2)C3)c1 (stereo not given)	none (no result: MARV entry inh, Lassa entry inh)
Cc1[nH]c2ccccc2c1N=Nc1ccccc1C(=O)O	Lassa entry inh inconclusive
O=C(Oc1c(CN2CCOCC2)cc(Cl)c2cccnc12)c1ccccc1Cl	MARV entry inh inconclusive, Lassa entry inh inconclusive, Vaccinia Venus 5.62µM, Vaccinia mCherry 3.55µM
O=C(/C=C/c1ccco1)Nc1ccccn1	MARV entry inh inconclusive, Lassa entry inh inconclusive
Cc1ccn2c(Nc3ccccc3C)c(-c3ccccn3)nc2c1	MARV entry inh inconclusive, Lassa entry inh inconclusive, FMDV antiviral inconclusive, Vaccinia Venus inconclusive, Vaccinia mCherry 7.94µM
CC(=O)C1CCC2C3CCC4=CC(=O)CC[C@@]4(C)C3CC[C@]12C (stereo not given in full)	FMDV antiviral 22.4µM (no result: MARV entry inh, Lassa entry inh)
CCN1CCN(c2cc(N3CCCC3)c([N+](=O)[O-])cc2F)CC1	Vaccinia mCherry inconclusive
CCOc1cc(/C=N/O)cc(Br)c1OCC	none (no result: Vaccinia Venus, Vaccinia mCherry)
COc1cccc(C(=O)Oc2c(CN3CCOCC3)cc(Cl)c3cccnc23)c1	MARV entry inh 8.2µM, Lassa entry inh inconclusive, FMDV antiviral inconclusive (no result: Vaccinia Venus, Vaccinia mCherry)
Cc1ccc(C(=O)NS(=O)(=O)c2ccccc2)cc1	none
COc1ccc(/C=N/NC(=S)Nc2ccccc2)cc1COc1ccc(F)cc1F	MARV entry inh inconclusive, Lassa entry inh 1.64µM
O=C(c1cnc(N2CCN(c3ncccn3)CC2)c2ccccc12)N1CCN(c2ccccn2)CC1	MARV entry inh inconclusive, Lassa entry inh 11.2µM, FMDV antiviral 28.2µM, Vaccinia mCherry inconclusive
CCCC(=O)N1CCN(c2ccc(NC(=O)c3cc4ccccc4o3)cc2)CC1	MARV entry inh inconclusive, FMDV antiviral 25µM (no result: Vaccinia mCherry)
COc1ccc([C@@H]2CC=C(C(=O)O)[C@H](c3ccccc3F)N2S(=O)(=O)c2ccccc2C)cc1	none (no result: MARV entry inh, Lassa entry inh)
Cc1ccc(CNC(=O)CSc2ccc(-c3ccccn3)nn2)cc1	MARV entry inh inconclusive, Lassa entry inh inconclusive, Vaccinia Venus inconclusive, Vaccinia mCherry 7.08µM
COc1ccc(-c2cc3nc(C)c(CCC(=O)Nc4ccc(F)cc4F)c(C)n3n2)c(OC)c1	none
CCN(CC)S(=O)(=O)c1ccc(NC(=O)c2ccc(OCC3CCCO3)cc2)cc1 (stereo not given)	FMDV antiviral 28µM (no result: MARV entry inh, Lassa entry inh, Vaccinia Venus, Vaccinia mCherry)
